Compound activity as filed in PubChem BioAssay.
CSC inhib: blocks cancer stem cells | cancer stem cell-like cells viability, luminescence | inhibition, % at 7.5 µM | 1.1% of 300,000 active | AID 2717; in the data active = inhibition above about 75%; inconclusive = no clear call, values can overlap the other calls; tested in HMLE shEcad cells
Mdm2 MdmX PPI: inhibitors of human Mdm2/MdmX interaction; O15151+Q00987; SaOS-2 split-luciferase Mdm2/MdmX complementation, luminescence; inhibition, % at 8 µM; 3% of 330,000 active;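 active = inhibition of at least 50% at 8 µM in the primary screen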
Target sequence (O15151 whole entry, looked up): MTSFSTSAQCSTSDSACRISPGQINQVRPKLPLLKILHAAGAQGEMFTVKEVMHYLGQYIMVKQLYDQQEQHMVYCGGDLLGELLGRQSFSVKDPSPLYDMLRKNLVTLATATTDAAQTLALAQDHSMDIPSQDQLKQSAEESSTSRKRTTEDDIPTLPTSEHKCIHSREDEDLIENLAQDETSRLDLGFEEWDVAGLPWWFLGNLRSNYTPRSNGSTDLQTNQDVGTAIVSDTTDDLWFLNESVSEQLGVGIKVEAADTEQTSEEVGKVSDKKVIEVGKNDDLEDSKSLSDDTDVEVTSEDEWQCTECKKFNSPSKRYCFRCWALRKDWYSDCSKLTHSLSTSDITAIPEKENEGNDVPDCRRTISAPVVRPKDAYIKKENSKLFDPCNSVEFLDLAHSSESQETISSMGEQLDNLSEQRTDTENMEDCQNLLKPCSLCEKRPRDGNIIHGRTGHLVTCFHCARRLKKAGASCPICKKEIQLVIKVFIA
Target sequence (Q00987 whole entry, looked up): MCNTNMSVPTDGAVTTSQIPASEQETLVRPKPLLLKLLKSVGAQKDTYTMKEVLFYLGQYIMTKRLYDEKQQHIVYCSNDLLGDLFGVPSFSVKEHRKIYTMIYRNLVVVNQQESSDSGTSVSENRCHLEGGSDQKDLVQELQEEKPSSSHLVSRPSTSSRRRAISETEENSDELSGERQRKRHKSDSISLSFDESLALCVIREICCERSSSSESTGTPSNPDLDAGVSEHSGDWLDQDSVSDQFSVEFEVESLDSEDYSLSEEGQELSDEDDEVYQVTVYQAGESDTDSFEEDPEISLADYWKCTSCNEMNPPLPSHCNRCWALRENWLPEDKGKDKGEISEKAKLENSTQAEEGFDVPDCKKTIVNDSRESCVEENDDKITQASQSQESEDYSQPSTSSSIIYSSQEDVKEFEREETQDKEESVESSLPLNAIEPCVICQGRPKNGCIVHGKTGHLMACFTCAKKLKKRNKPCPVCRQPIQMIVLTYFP
Calb FLC: C. albicans growth modulation with fluconazole; C. albicans CaCi-2 (fluconazole-resistant clinical isolate) + fluconazole, Alamar Blue growth, 48 h; AID 1979; growth inhibition, % (test concentration not listed); 0.57% of 300,000 active;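 active = growth inhibition above about 58% in most replicates, limit read from the data, passing the limit was not always enough; inconclusive = exactly half the replicates above a set limit; inactive = most replicates below a set limit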;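 note: all wells also contain fluconazole at 8 µg/ml as a sub-toxic cotreatment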
Beta apoptosis: blocks beta cell apoptosis; 0.8% of 300,000 active; AID 435005; INS-1E cytokine-induced death, ATP luminescence, 48 h; percent of positive-control rescue, neutral wells zero; protection from apoptosis, % (test concentration not listed);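 active = Every replicate reaches about 75%, or at least half do and their mean reaches it too, limit read from the data; inconclusive = At least half of replicates reach the limit but their mean does not; inactive = Under half of replicates reach the limit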;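 note: higher means more ATP so stronger rescue from cytokine killing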
MPTP block: blocks calcium-induced mitochondrial swelling; isolated mouse mitochondria, Ca2+ swelling absorbance, 30 min; inhibition, % at 10 µM; 1.4% of 360,000 active;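 active = inhibition of 50% or more, scaled per plate between neutral and stimulator controls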
Mdm2-MdmX conf: confirmation of human Mdm2/MdmX interaction inhibitors | shares compounds with Mdm2 MdmX PPI | Mdm2-MdmX binding, luminescent assay | inhibition, % at 8 µM | 55% of 10,000 active | AID 489028; in the data active = inhibition above about 40%
FLuc counter: inhibits full-length luciferase, flagging false Mdm2/MdmX hits; AID 504607; inhibition, % at 8 µM; 77% of 6,200 active; shares compounds with Mdm2 MdmX PPI; SaOS-2 full-length luciferase counterscreen, luminescence;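 active = mean inhibition at 8 µM reaching about 37%, which flags the compound as non-specific, limit read from the data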;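 note: p53-null SaOS-2 cells with luciferase driven by a doxycycline-inducible promoter; compound on cells about two nights before reading with doxycycline added after day one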
Large screens that a line does not name were inactive (follow-up assays come after a bar, where shown). Rows were chosen to be rich in hits. Some 4.8% of all compounds tested hit in one or more screens of this group.

O=NN(CCF)C(=O)NC1CCS(=O)(=O)CC1	none (no result: CSC inhib, Mdm2 MdmX PPI, Calb FLC, Beta apoptosis)
CN(/N=C/c1ccc(N(C)C)cc1)C1=NS(=O)(=O)c2ccccc21	none
COc1cc(Nc2nc3ccccc3nc2NS(=O)(=O)c2ccc([N+](=O)[O-])cc2)cc(OC)c1OC	Mdm2 MdmX PPI 68 (no result: Calb FLC) | Mdm2-MdmX conf inactive | FLuc counter 55
COC(=O)c1ccccc1NC(=O)CSc1nc(C)cc(C)n1	none
CCN(CC)CCSc1nc2ccccc2c(=S)n1-c1ccccc1	Mdm2 MdmX PPI 50.6 (no result: MPTP block) | Mdm2-MdmX conf inactive | FLuc counter 93.8
Cc1cc(O)c(-c2cc(C(=O)NCc3ccc4c(c3)OCO4)[nH]n2)cc1C	none
Cc1cccc(Nc2nc(N)nc(CCl)n2)c1	Mdm2 MdmX PPI 68.1 | Mdm2-MdmX conf 63.9 | FLuc counter 61.0
CC(C)c1ccc(C2C3=C(COC3=O)Nc3cc4c(cc32)OCO4)cc1 (stereo not drawn)	Mdm2 MdmX PPI 76.5 | Mdm2-MdmX conf 62.0 | FLuc counter 94.4
Cc1ccc(NC(=O)c2cc(S(=O)(=O)N3CCCCC3)c[nH]2)cc1Cl	none (no result: CSC inhib, Mdm2 MdmX PPI, Calb FLC, Beta apoptosis)
O=S(=O)(Nc1ccc(-c2ccc(NS(=O)(=O)c3ccccc3)cc2)cc1)c1ccccc1	none (no result: CSC inhib, Mdm2 MdmX PPI, Calb FLC, Beta apoptosis)
O=c1c2ccccc2nc(-c2ccccc2)n1O	none
Cc1ccc2cc(CN(CCCN(C)C)C(=S)NCc3ccccc3)c(=O)[nH]c2c1C	Mdm2 MdmX PPI 55.4 | Mdm2-MdmX conf inactive
CCOC(=O)c1ccc(S(=O)(=O)N2CCN(C(=O)c3cccc(S(=O)(=O)N4CC(C)OC(C)C4)c3)CC2)cc1 (stereo not drawn)	none (no result: CSC inhib, Mdm2 MdmX PPI, Calb FLC, Beta apoptosis)
OCCNCc1cc(Br)ccc1OCc1ccc(Cl)cc1	none (no result: CSC inhib)
Cc1ccn2c(CC(C)(C)C)c(-c3ccc(F)cc3)nc2c1	none (no result: CSC inhib, Mdm2 MdmX PPI, Calb FLC, Beta apoptosis)
Cc1ccc(S(=O)(=O)N/N=C\c2cn(CC(N)=O)c3ccccc23)cc1C	Mdm2 MdmX PPI 52 | Mdm2-MdmX conf inactive
O=C1NC[C@@H](CCCCN2CCN(CCc3ccccc3)C(=O)C2=O)N(CCC2CCCCC2)C1=O	none (no result: CSC inhib, Mdm2 MdmX PPI, Calb FLC, Beta apoptosis)
CCN(CC)CCn1c2c(c(SCC(=O)Nc3nc(C)cs3)nc1=O)CCC2	Mdm2 MdmX PPI 52 | Mdm2-MdmX conf inactive
CCOc1ccc(Nc2nc(N)nc(CCl)n2)cc1	Mdm2 MdmX PPI 98.1 | Mdm2-MdmX conf 98.0 | FLuc counter 56.5
CCOC(=O)c1c(CN2CCN(C)CC2)n(-c2ccccc2)c2cc(Br)c(O)cc12	Mdm2 MdmX PPI 61 | Mdm2-MdmX conf 46 | FLuc counter 39
C/C(=N\Nc1ccc([N+](=O)[O-])cc1)c1cccc(N)c1	none
COc1ccc(OC)c(Nc2c3c(nc4ccccc24)CCC3)c1	Mdm2 MdmX PPI 51 | Mdm2-MdmX conf 62 | FLuc counter 79
O=S(=O)(c1ccccc1)c1nnn2c1nc(NC1CCN(Cc3ccccc3)CC1)c1ccccc12	Mdm2 MdmX PPI 54 | Mdm2-MdmX conf inactive
N/C(=N\OC(=O)C12CC3CC(CC(C3)C1)C2)c1ccncc1	Mdm2 MdmX PPI 83.7 (no result: Beta apoptosis) | Mdm2-MdmX conf inactive
COC(=O)c1cccc(C23CC4(C2)[C@H](CN(Cc2ccc(C(F)(F)F)cc2)[C@@H]4c2ccccc2)C3c2ccc(C(F)(F)F)cc2)c1 (stereo partly drawn)	Mdm2 MdmX PPI 73 (no result: MPTP block) | Mdm2-MdmX conf 59 | FLuc counter inactive
Cc1cccc(C)c1NC(=O)C1(C)CSCC(=O)N1CCc1ccccc1 (stereo not drawn)	none (no result: CSC inhib, Mdm2 MdmX PPI, Calb FLC, Beta apoptosis)
COc1ccc(-c2cc3ccccc3oc2=O)cc1NC(=S)NC(=O)c1ccc2c(c1)OCCO2	Mdm2 MdmX PPI 88 (no result: CSC inhib) | Mdm2-MdmX conf inactive
Cc1cc(N2CCN(C(c3ccnc4ccccc34)c3nnnn3-c3c(C)cccc3C)CC2)c2ccccc2n1 (stereo not drawn)	none (no result: CSC inhib, Mdm2 MdmX PPI, Calb FLC, Beta apoptosis)
